In the library only some 18% were active in any assay of this set; here they are far more common.
TDP1 cell noCPT = qHTS for Inhibitors of human tyrosyl-DNA phosphodiesterase 1 (TDP1): qHTS in cells in absence of CPT; DT40 Tdp1-/- hTDP1 cells, no CPT, ATP luminescence, 48 h; Potency, µM (top dose mostly 46.2 µM), for inactives: top-dose activity change, negative = growth inhibition, usual class: inhibitors; actives 15% (n = 420,000); AID 686978, 2013; further: potency means the concentration at half of the fitted maximal effect; on the % scale 0 is the no-effect control and ±100 the full control effect; nearly all actives have a fitted effect of over 55% in size
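Growth kinetics read by CellTiter-Glo luminescence after ≥48 hr at 37 °C. Cells: DT40 Tdp1-/- stably carrying human TDP1, 400 per well, compound exposure in the absence of CPT (DMSO vehicle).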
IL1B secr inh = blocks inflammasome-driven IL-1 beta release | THP-1 LPS/ATP IL-1B secretion, AlphaLISA, 16 h; stronger effect = lower value | activity change, % at 57.5 µM | actives 4.7% (n = 360,000) | AID 743279; in the data active means activity change below about -50%; inconclusive means mostly about -30% to -49%; further: on the % scale 0 is the no-effect control and ±100 the full control effect
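THP-1 cells pretreated 1 hr with compounds (up to 57.5 uM final), then stimulated with LPS (250 ng/mL final) plus ATP (1.25 mM final); secreted IL-1B measured by AlphaLISA after 16 hr, decreased signal indicating inhibition.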
DT40 TDP1 CPT = growth inhibition of DT40 Tdp1-/-;hTDP1 cells with camptothecin (screen for TDP1 inhibitors); chicken DT40 Tdp1-/-;hTDP1 cells + 20 nM CPT, ATP luminescence, 48 h; Potency, µM (titrated, usually from 46.2 µM), inactives show top-dose activity change, negative = growth inhibition, actives largely listed as inhibitors; actives 12% (n = 420,000); AID 686979; further: potency means the concentration at half of the fitted maximal effect; on the % scale 0 is the no-effect control and ±100 the full control effect; nearly all actives have a fitted effect of over 55% in size
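Chicken DT40 Tdp1-/- cells complemented with human TDP1, 400 cells/well, exposed to compounds plus 20 nM camptothecin for at least 48 h at 37 C; viability read as ATP content by CellTiter-Glo luminescence.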
HepG2 tox = HepG2 cytotoxicity, counter-screen for TGF-b inhibitors; actives 0.76% (n = 410,000); HepG2 CAGA-GFP viability, ATP luminescence, 18 h; Potency, µM (doses to about 46.1 µM), for inactives: at the top dose activity change, negative = cytotoxicity, most hits filed as cytotoxic; further: potency means the concentration at half of the fitted maximal effect
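CellTiter-Glo luminescence gave cytotoxicity after 18 hours at 37 degrees C. The cells were HepG2 CAGA-GFP in 1% FBS DMEM, stimulated with 500 pg/mL TGF-beta after compound addition. %Activity was normalised to no-cell wells (complete cell-killing) and DMSO (no toxicity), and curves were fitted and classified.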
TDP1 inh = inhibitors of human tyrosyl-DNA phosphodiesterase TDP1 | Q9NUW8 | recombinant TDP1, AlphaScreen DNA substrate cleavage | Potency, µM (series often up to 130 µM), inactives show top-dose activity change, negative = inhibition, hits mostly inhibitors | actives 0.28% (n = 350,000); further: potency means the concentration at half of the fitted maximal effect; on the % scale 0 is the no-effect control and ±100 the full control effect; nearly all actives have a fitted effect of over 40% in size
Target sequence (Q9NUW8 whole entry, looked up): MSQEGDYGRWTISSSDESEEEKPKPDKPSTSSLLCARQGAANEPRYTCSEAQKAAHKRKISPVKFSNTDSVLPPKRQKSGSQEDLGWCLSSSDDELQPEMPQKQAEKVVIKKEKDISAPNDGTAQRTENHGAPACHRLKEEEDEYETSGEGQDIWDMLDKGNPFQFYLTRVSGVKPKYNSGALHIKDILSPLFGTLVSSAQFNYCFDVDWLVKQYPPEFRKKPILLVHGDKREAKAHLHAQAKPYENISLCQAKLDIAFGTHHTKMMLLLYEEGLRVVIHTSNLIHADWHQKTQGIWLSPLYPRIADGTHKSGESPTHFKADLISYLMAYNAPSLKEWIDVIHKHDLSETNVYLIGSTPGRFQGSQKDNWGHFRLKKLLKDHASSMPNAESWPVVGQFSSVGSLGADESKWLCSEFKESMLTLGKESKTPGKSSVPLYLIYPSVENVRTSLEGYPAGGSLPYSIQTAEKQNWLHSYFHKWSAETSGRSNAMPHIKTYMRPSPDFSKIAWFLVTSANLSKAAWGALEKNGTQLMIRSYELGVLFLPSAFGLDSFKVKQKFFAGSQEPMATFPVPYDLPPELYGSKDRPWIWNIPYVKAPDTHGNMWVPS
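Here, a 5' biotin and 3' phosphotyrosine-FITC DNA oligonucleotide reports Tdp1 activity: intact substrate bridges AlphaScreen beads, while cleavage leaves a 3' phosphate and drops signal. All incubations at room temperature.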
TGFb inhibitor = inhibitors of TGF-b signaling; HepG2 CAGA-GFP TGF-b/SMAD3 reporter, GFP fluorescence, 18 h; TGF-beta stimulated, 500 pg/mL final; Potency, µM (titrated, usually from 46.1 µM), for inactives: at the highest dose activity, negative = inhibition, hits mostly inhibitors; actives 1.2% (n = 410,000); further: potency means the concentration at half of the fitted maximal effect; on the % scale 0 is the no-effect control and ±100 the full control effect; nearly all actives have a fitted effect of over 65% in size
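Smad-responsive CAGA-GFP expression was quantified in HEPG2 cells exposed to compounds and 500 pg/mL final TGF-beta for 18 h at 37 degrees C; unstimulated wells defined full inhibition.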
* marks the source's active call; other numbers are inactive results; ? = inconclusive; . = no result given; [ ] = another dose, or the depositor's remark. Unless noted, the call rests on the fitted dose curve; in most records, active means well fitted curve in the direction sought with a large enough effect; inconclusive means small, poorly fitted or top-dose-only effect, or another doubt; inactive means no such curve, though single readings can be large; an effect the other way counts as inactive or inconclusive.

SMILES | TDP1 cell noCPT | IL1B secr inh | DT40 TDP1 CPT | HepG2 tox | TDP1 inh | TGFb inhibitor
Cn1cccc1C(=O)N1CCC2(CC1)CCN(c1ccccn1)CC2 | 14.6µM* | . | ? | . | . | .
CN(C)CCCNC(=O)C[C@H]1C[C@H](C(=O)N2CCOCC2)[C@@]2(CCC3CCCC3)c3[nH]c4cc(CCC(=O)N(C)C)ccc4c3CCN2C1=O | -1.3% | 3.5 | 1.0% | 7.2% | 1.8%[56.1 µM] | 3.6%
C=CC[C@H](CC(=O)N[C@H](CO)Cc1ccccc1)C(=O)N[C@@H](COC(=O)[C@@H](CC=C)Cc1ccc(F)cc1)Cc1c[nH]c2ccccc12 | ? | -16.9 | ? | 3.2% | 1.6% | -22.6%
CC1(C)CC(C(=O)N2CCOc3ccc(CN4CCC(Oc5cccnc5)CC4)cc3C2)CCO1 (stereo unspecified) | -23.0% | . | ? | . | . | .
O=C(NCCNC(=O)c1cc(Cl)ccc1Cl)c1ccco1 | -12.0% | -5.2 | -1.5% | 0.3% | 9.7% | 5.9%
COC(=O)c1ccccc1NC(=O)c1cc2ccccn2n1 | -2.8% | . | -26.1% | -21.8% | . | -5.7%
Cc1ccc(CCNC(=O)c2cc3sccc3n2Cc2ccc(C)cc2)cc1 | ? | . | -24.7% | -21.1% | -1.3% | -17.6%
Cc1cc(Cl)ccc1NC(=O)CN(C)C1=NS(=O)(=O)c2ccccc21 | 2.5% | 12.5 | -2.9% | 1.7% | -2.4%[56.1 µM] | 4.3%
Cc1cc(C)cc(NC(=O)CSc2nnnn2-c2cccnc2)c1 | 2.9% | 3.8 | 10.0% | -13.1% | 5.7% | 5.0%
O=Cc1s/c(=N\S(=O)(=O)c2ccccc2)n(CCCCl)c1Cl | 0.731µM* | -101.5* | 0.517µM* | 8.91µM* | 6.1% | 3.98µM*
O=C(NCc1cccnc1)c1ccc(NC(=O)c2cccc([N+](=O)[O-])c2)cc1 | -82.3% | -10.3 | 14.6µM* | 6.6% | 3.7% | 7.6%
O=C(O)CCc1ccc(-c2ccccc2)n1CC(=O)Nc1ccccc1C(F)(F)F | -2.2% | . | -8.5% | -3.0% | 9.8% | -13.6%
Nc1c2ccccc2nc2c(O)cccc12 | . | . | . | . | 13.8%[21 µM] | .
CC1=C/C(=N\OS(=O)(=O)c2ccccc2)C(C(C)C)=CC1=O | 2.31µM* | -95.4* | 1.64µM* | -96.6% | 11.8% | ?
Cc1cc(C)nc(-n2nc(C)cc2Nc2ccccc2)n1 | 5.17µM* | -0.4 | 2.59µM* | -12.8% | 9.1% | -16.6%
COc1cccc(C=NNC(=O)c2ccncc2)c1O | 0.184µM* | 184.8 | 0.92µM* | -11.5% | . | 14.0%
COc1ccc(OC)c(/C(O)=C/C(=O)C(=O)Nc2ccccc2OC)c1 | 18.4µM* | 20.9 | ? | -4.3% | -3.5% | -11.6%
Cc1cccc(OCCSc2nc3ncnc(N)c3[nH]2)c1 | -27.3% | 5.5 | ? | -22.9% | 6.2% | -11.5%
C[C@H]1CN([C@@H](C)CO)C(=O)c2cc(/C=C/c3ccccc3)cnc2O[C@H]1CN(C)C(=O)c1cccc(F)c1 | 23.1µM* | -17.8 | ? | -28.9% | . | -7.6%
O=C(NCCOCCn1c(=O)oc2ccccc21)Nc1ccc(F)cc1 | ? | . | 16.4µM* | -15.0% | 4.7% | -16.0%
Cc1ccc2cc(CN(Cc3ccc4c(c3)OCO4)Cc3nnnn3Cc3ccco3)c(=O)[nH]c2c1C | 23.1µM* | 0.0 | ? | -33.8% | 5.6% | ?
Cc1ccsc1/C=C1\SC(N2CC(C)OC(C)C2)=NC1=O (stereo unspecified) | 14.6µM* | 0.0 | ? | -9.7% | 2.3% | -30.3%
CN(CCOC(=O)c1ccco1)Cc1ccccc1 | 5.4% | 0.0 | 12.4% | 14.4% | -3.5% | 3.7%
O=S(=O)(c1ccccc1)C(Br)S(=O)(=O)c1ccccc1 | 5.0% | -17.9 | 1.4% | -27.0% | . | -0.6%
CCN(CCNCC(O)COc1ccccc1C(C)C)c1cccc(C)c1 (stereo unspecified) | 18.4µM* | -103.9* | ? | 15.8µM* | . | ?
CCN(CC)c1ccc(S(=O)(=O)N2CCOCC2)cc1NC(=O)CNCc1ccccc1 | 20.6µM* | -21.5 | ? | -11.9% | 3.5% | ?
